# Source: PubChem BioAssay AID2316 (Broad Institute, 2010)
# The campaign covered roughly 29,000 compounds. Fewer than 10 were called active. No rule for the calls is given here. A selection follows.
# Assay: activators reversing PD-1 mediated T-cell inhibition, primary screen, luminescence, primary human CD4 T cells, PD-L1 beads (AID 2316);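 also: 0% = median vehicle wells and 100% = positive control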
# Conditions: CellTiter-Glo 96 h, stronger effect = higher value
row,SMILES,activation
1,C[C@@H]1CCCCO[C@@H](CN(C)C(=O)CCCN(C)C)[C@@H](C)CN([C@H](C)CO)C(=O)c2cc(NC(=O)Nc3ccc(F)cc3)ccc2O1,0.492% (inactive)
2,C[C@@H]1CCCCO[C@@H](CN(C)S(=O)(=O)c2cccs2)[C@@H](C)CN([C@H](C)CO)C(=O)c2cc(NC(=O)Nc3ccc4c(c3)OCO4)ccc2O1,-0.659% (inactive)
3,C[C@H](CO)N1C[C@H](C)[C@@H](CN(C)Cc2ccccc2)Oc2c(NC(=O)C3CCOCC3)cccc2C1=O,-1.74% (inactive)
4,COC(=O)c1scc(S(=O)(=O)C(C)(C)C)c1-n1cccc1,-0.136% (inactive)
5,COc1cc(/C=C/C(=O)O[C@@H]2O[C@H](CO[C@@H]3O[C@H](CO)[C@@H](O)[C@H](O)[C@H]3O)[C@@H](O)[C@H](O)[C@H]2OC(=O)/C=C/c2cc(OC)c(O)c(OC)c2)cc(OC)c1O,-0.424% (inactive)
6,O=C(CCCN1C(=O)c2ccccc2C1=O)Nc1cccc2c1CCCC2,1.14% (inactive)
7,CCC1(C)C(=O)C=C2C(=COC(C)=C2C)C1O (centres undefined),0.686% (inactive)
8,CCCOc1ccc(C(=O)C2C(=O)C(=O)N(c3nc(C)c(C(=O)OC)s3)C2c2ccco2)cc1 (centres undefined),1.4% (inactive)
9,Cc1ccc(S(=O)(=O)Nc2cccc3c2O[C@@H](CN(C)CC2CCCCC2)[C@H](C)CN([C@@H](C)CO)C3=O)cc1,3.09% (inactive)
10,C[C@H]1CN([C@@H](C)CO)C(=O)Cc2cc(NC(=O)Nc3ccc(F)cc3)ccc2O[C@@H]1CN(C)C(=O)NC1CCCCC1,0.349% (inactive)
11,COc1ccc(S(=O)(=O)NCc2ccccn2)cc1I,1.57% (inactive)
12,C[C@H](CO)N1C[C@H](C)[C@@H](CN(C)Cc2ccccc2)Oc2ccc(NC(=O)CCCN(C)C)cc2C1=O,1.04% (inactive)
13,Cc1noc(C)c1NC(=O)Nc1ccc2c(c1)C(=O)N([C@H](C)CO)C[C@H](C)[C@@H](CN(C)C(=O)Nc1ccccc1)O2,1.04% (inactive)
14,C[C@H](CO)N1C[C@H](C)[C@H](CN(C)Cc2ccc3c(c2)OCO3)Oc2c(cccc2N(C)C)C1=O,0.478% (inactive)
15,C[C@H]1CN([C@@H](C)CO)C(=O)c2cccc(NC(=O)CCCCCC(=O)Nc3ccccc3N)c2O[C@@H]1CN(C)CC1CCCCC1,0.769% (inactive)
16,CS(=O)(=O)N(CC(=O)NC1CC1)c1ccc(Cl)c(C(F)(F)F)c1,-0.255% (inactive)
17,CCOC(=O)c1cnn2c(C(F)(F)F)cc(C)nc12,0.193% (inactive)
18,COC(=O)c1ccccc1NC(=O)C(C)Oc1ccccc1F (centres undefined),2.99% (inactive)
19,COc1ccc(N2C(=O)CC(SCC(=O)Nc3ccccc3F)C2=O)cc1 (centres undefined),1.75% (inactive)
20,COc1ccc(C)cc1S(=O)(=O)N(C)CC(=O)Nc1ccc(Br)cc1F,1.42% (inactive)
21,Cc1ccc(S(=O)(=O)Nc2ccc3c(c2)C(=O)N([C@H](C)CO)C[C@H](C)[C@@H](CN(C)C(=O)Nc2ccc4c(c2)OCO4)OCCCC[C@@H](C)O3)cc1,0.503% (inactive)
22,CCCCn1c(O)c(C#N)c(C)cc1=O,1.29% (inactive)

row,SMILES,activation
1,Cc1ccc(-c2csc3ncn(CC(=O)Nc4ccc(F)c(Cl)c4)c(=O)c23)cc1C,-0.0295% (inactive)
2,COc1ccc(NC(=O)N(C)C[C@@H]2OCCCC[C@@H](C)Oc3ccc(N(C)C)cc3C(=O)N([C@H](C)CO)C[C@@H]2C)cc1,0.076% (inactive)
3,O=S(=O)(c1ccc(Cl)cc1)c1nc(-c2ccccc2F)oc1NCCN1CCOCC1,-0.673% (inactive)
4,NC(=O)c1c(NC(=O)c2cnn3c(C(F)F)cc(-c4ccccc4)nc23)sc2c1CCCC2,-5.98% (inactive)
5,C[C@@H]1CN([C@H](C)CO)C(=O)c2cc(NC(=O)Cc3cn(C)c4ccccc34)ccc2O[C@H]1CN(C)S(C)(=O)=O,-1.87% (inactive)
6,Cc1ccc(S(=O)(=O)Nc2cccc3c2O[C@@H](CN(C)C(=O)Nc2ccccc2)[C@H](C)CN([C@@H](C)CO)C3=O)cc1,2.15% (inactive)
7,COc1ccc(S(=O)(=O)N(C)C[C@H]2Oc3ccc(NS(=O)(=O)c4c(C)noc4C)cc3CC(=O)N([C@@H](C)CO)C[C@H]2C)cc1,-0.136% (inactive)
8,COc1ccc(NC(=O)CSc2nc(-c3cccs3)cc(-c3ccsc3)c2C#N)cc1OC,-6.31% (inactive)
9,O=C(CCc1nc(-c2ccccc2Cl)no1)Nc1ccc(Cl)c(Cl)c1,1.17% (inactive)
10,C=CCSc1nc(N)cc(=O)[nH]1,0.998% (inactive)
11,C[C@@H]1CN([C@H](C)CO)C(=O)Cc2cc(NS(=O)(=O)c3ccc(Cl)cc3)ccc2O[C@H]1CN(C)S(=O)(=O)c1cccs1,-2.73% (inactive)
12,O=C(c1ccc(Cl)cc1)n1c(=O)oc2cc(Cl)ccc21,-0.599% (inactive)
13,Cc1ccccc1NC(=O)CSc1nnc(-c2ccc([N+](=O)[O-])cc2)n1C,0.454% (inactive)
14,C[C@H]1CN([C@@H](C)CO)C(=O)c2cc(NS(=O)(=O)c3ccc(Cl)cc3)ccc2O[C@H]1CN(C)Cc1ccc(Oc2ccccc2)cc1,0.482% (inactive)
15,O=C1Cc2ccc(F)cc2CC1C1=Cc2ccc(F)cc2CC1 (centres undefined),-8.11% (inactive)
16,Cc1ccc([N+](=O)[O-])cc1N(CC(=O)Nc1ccc(Cl)c(C(F)(F)F)c1)S(C)(=O)=O,3.56% (inactive)
17,N/C(CSc1nc2ccccc2s1)=N\O,-0.165% (inactive)
18,C[C@@H]1CN([C@H](C)CO)C(=O)Cc2cc(NC(=O)NC3CCCCC3)ccc2O[C@H]1CN(C)S(C)(=O)=O,2.26% (inactive)
19,CC(C)(C)c1cn2c3ccccc3nc2n1CCN1CCOCC1,-2.35% (inactive)
20,O=C(c1ccco1)N1CCN(CCOc2ccccc2)CC1,4.48% (inactive)
21,COc1ccc(S(=O)(=O)Nc2ccc3c(c2)CC(=O)N([C@H](C)CO)C[C@@H](C)[C@@H](CN(C)C(=O)Nc2cccc4ccccc24)O3)cc1,0.476% (inactive)
22,C[C@@H]1CCCCO[C@@H](CN(C)S(=O)(=O)c2cn(C)cn2)[C@@H](C)CN([C@H](C)CO)C(=O)c2cc(NC(=O)c3ccncc3)ccc2O1,3.7% (inactive)
